About 70 (0.2%) of roughly 33,000 compounds were called active. Cut-off read from the data, not from the text of the source: active = inhibition above about 30%; inactive = the rest. Not all results are given here.
Molecular target: Coagulation factor XII (Homo sapiens) (UniProt P00748)
Experiment: human FXIIa protease inhibitors, primary screen, biochemical, single well (AID 701);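 note: 0% = enzyme with vehicle only and 100% = no enzyme blank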
Conditions: purified human FXIIa, AMC substrate fluorescence, 2 h; at 10 µM; hits give high values

Sequence of Coagulation factor XII (Homo sapiens) (P00748 20-372 limits assumed): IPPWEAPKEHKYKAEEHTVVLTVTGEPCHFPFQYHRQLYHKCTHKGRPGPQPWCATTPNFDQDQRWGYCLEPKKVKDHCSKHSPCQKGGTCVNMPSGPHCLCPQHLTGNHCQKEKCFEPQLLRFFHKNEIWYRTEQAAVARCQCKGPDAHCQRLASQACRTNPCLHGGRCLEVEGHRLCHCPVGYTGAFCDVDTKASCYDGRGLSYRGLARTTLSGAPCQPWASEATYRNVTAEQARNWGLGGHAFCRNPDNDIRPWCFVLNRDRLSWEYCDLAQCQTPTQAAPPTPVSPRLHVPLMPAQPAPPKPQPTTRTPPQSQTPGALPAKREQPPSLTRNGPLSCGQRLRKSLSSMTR
Sequence of Coagulation factor XII (Homo sapiens) (P00748 373-615 limits assumed): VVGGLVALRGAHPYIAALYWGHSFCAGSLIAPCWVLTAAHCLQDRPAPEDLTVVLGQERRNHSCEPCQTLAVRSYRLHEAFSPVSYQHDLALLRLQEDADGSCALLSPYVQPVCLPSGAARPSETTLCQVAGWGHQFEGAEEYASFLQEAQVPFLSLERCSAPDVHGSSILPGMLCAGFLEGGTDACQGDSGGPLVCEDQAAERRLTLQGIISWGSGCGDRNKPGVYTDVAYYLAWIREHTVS

inhibition, inactive:
COCCCNC(=O)CN1CCN(Cc2ccccc2Cl)C1=O 13.3%
COCCNC(=O)COc1ccc(C)c(C)c1 5.6%
COC(=O)C1C(=O)NCC1c1ccc(C)cc1 (configuration not stated) 4.77%
COc1ccc(C(=O)Nc2ccc(CN3CCOCC3)cc2)cc1 -0.34%
COC(=O)c1ccccc1Sc1c(/C=N/OCc2ccc(Cl)cc2)c(C(F)(F)F)nn1C 5.69%
CCSc1nc(-c2ccc(OC)cc2)cc(-c2ccc(OC)cc2)c1C#N 12.5%
COC(=O)[C@@H](NC(=O)Nc1cc(Cl)ccc1C)C(C)C -0.53%
O=C(OCC#CCSc1nnc(-c2ccncc2)o1)c1sc2ccccc2c1Cl -11.2%
O=C(Cc1c(O)c2ccccc2[nH]c1=O)NCc1ccccc1 -1.57%
Cc1ccc(S(=O)(=O)/N=C(\CN2CCOCC2)N2CCOCC2)cc1 -13.1%
O=C(NCCCn1ccnc1)Nc1ccc(Cl)cc1Cl -12%
Cc1cccc(NC(=O)CSc2nnc(-c3ccco3)o2)c1 7.32%
CCOc1ccc(N(CC(=O)NC2CCCCCC2)S(=O)(=O)c2c(C)[nH]c(=O)[nH]c2=O)cc1 -0.15%
CCOc1ccc(NC(=O)c2ccccc2NS(C)(=O)=O)cc1 7.81%
COC(=O)CSc1nnc(-c2cccnc2)o1 4.99%
Cc1cccc(NC(=O)CSc2nc3c(c(=O)[nH]2)CCCC3)c1C 7.72%
CCc1ccc(CNC(=O)C2CC(=O)N(CCc3ccc(C)cc3)C2)cc1 (configuration not stated) -0.05%
O=C(O)CCC(=O)N(Cc1cccs1)Cc1cccs1 -0.32%
Cn1c(SCC(=O)NC2CCCCC2)nnc1-c1cc2ccccc2o1 -0.46%
CC(=O)c1c(C)n(-c2ccc(N(C)C)cc2)c2ccc(OCC(N)=O)cc12 8.5%
OC(COc1cccc2ccccc12)CN1CCN(c2ccccn2)CC1 (configuration not stated) 9.54%
CCCn1c(C(Cc2ccccc2)NC(=O)COC)nc2ccccc21 (configuration not stated) 7.07%
Cn1cc(S(=O)(=O)N2CCN(c3ccc(F)cc3)CC2)c(=O)n(C)c1=O 3.88%
Cc1cc(NC(=O)CS(=O)(=O)c2cn(C)c3ccccc23)no1 3.14%
Cn1c(=O)[nH]c(=O)c2c1nc(N1CCN(CCO)CC1)n2CCSc1nc2ccccc2s1 0.63%
CC(C)CNC(=O)CC(c1ccccc1)c1c(O)ccc2ccccc12 (configuration not stated) 1.86%
C#CCN(N(C)c1ncc(C(F)(F)F)cc1Cl)S(=O)(=O)c1ccc2ccccc2c1 3.08%
COC(=O)c1ccccc1NC(=O)Cc1ccccc1OC 1.04%
Cc1ccc(S(=O)(=O)N2CCC(C(=O)NCC3CCCO3)CC2)cc1 (configuration not stated) 2.9%
O=C(CCCn1c(SCC(=O)c2ccccc2)nc2ccccc2c1=O)NCC1CCCO1 (configuration not stated) 3.06%
Cc1ccc(NC(=O)CSCC(=O)N2CCOCC2)cc1 2.79%
Cc1ccc(C)c(N2C(=O)CS/C2=N\NC(=O)c2ccccc2Cl)c1 8.52%
O=C(CSCc1c(F)cccc1Cl)NCC1CCCO1 (configuration not stated) 7.29%
COc1ccc(C)cc1NC(=O)CCS(=O)(=O)c1cccc2nonc12 -14.7%
CCCc1noc2c1/C(=N\O)CCC2 8.44%
Cc1ccc(/C=N/NC(=O)Cn2nc(C)c(Br)c2C)o1 5.02%
Cn1nnc(NC(=O)CSc2ncn[nH]2)n1 2.58%
Cc1ccc2cc(CCNC(=O)c3ccc4c(c3)OCO4)c(=O)[nH]c2c1 7.29%
CCOc1cc2[nH]c(=S)n(Cc3ccc(C(=O)NCCOC)cc3)c(=O)c2cc1OCC -2.63%
CCOC(=O)N1CCC(Nc2c(NCCCN3CCN(CC)CC3)c(=O)c2=O)CC1 -0.96%
COc1cc(OC)c(-n2c(C)cc(C=O)c2C)cc1Cl 3.21%
c1ccc(-n2nc3ccccc3n2)cc1 0.64%
CCOc1nc(NCCN2CCOCC2)nc(Nc2ccc(C)cc2)n1 2.85%
CCN(CC)CCn1c2ccc(Cl)cc2c2nc(C)sc21 5.85%
CCOC(=O)c1cnn(Cc2ccccc2Cl)c1N -0.31%
Cc1nc2c(-c3ccc(F)cc3)c(C)nn2c(C)c1CCC(=O)NCc1ccco1 2.8%
CCOC(=O)/C(C#N)=C\c1c(C)cc(C)c(COC(C)=O)c1C 14%
Cc1cc(NC(=O)CCC(=O)N(CC(=O)NCC2CCCO2)c2ccccc2C)no1 (configuration not stated) 4.76%
CCC(C)NC(=O)CSC1=Nc2ccccc2C2=NC(CCC(=O)NCc3ccco3)C(=O)N12 (configuration not stated) 5.92%
Cc1cc(S(=O)(=O)NC2CCCCC2)ccc1OCC(=O)NCc1cccnc1 -2.34%
O=P(c1ccc2c(c1)OCCO2)(N1CCOCC1)N1CCOCC1 -11.5%
COc1ccc(C2=NOC3(CC(=O)N(c4ccc(C)cc4)C3=O)C2)cc1 (configuration not stated) 12.1%
CCOc1ccc(NC(=O)Nc2cc(C)on2)cc1 6.76%
O=C(NC1CCCCC1)C1CC(=O)N(CCc2ccccc2)C1 (configuration not stated) 1.77%
O=C(NCc1ccccc1)[C@@H]1CSC2c3ccccc3C(=O)N21 (some centres not stated) 0.72%
Cc1ccc(-n2c(=O)cc(N3CCN(Cc4ccccc4)CC3)[nH]c2=O)cc1 -11.3%
COCCn1c(SCc2nnc(-c3ccc(OC)c(OC)c3)o2)nc2sc3c(c2c1=O)CCC3 7.92%
Cc1csc(OCC(=O)Nc2ccc(C)c(C)c2)n1 7.64%
Cc1cccc(N2CCN(S(=O)(=O)c3ccc4[nH]c(=O)c(=O)[nH]c4c3)CC2C)c1 (configuration not stated) 7.11%
CCCCCCOc1ccc(OC(=O)c2cccnc2)cc1 4.38%
CCc1ccccc1NC(=O)CN(C)S(=O)(=O)c1ccc2c(c1)c(=O)n(C)c(=O)n2C -0.9%
CCn1c(CC(=O)Nc2ccc(C)cc2)nnc1SCC(=O)Nc1nc(C)cs1 3%
CCCc1nnc(NC(=O)c2cccs2)s1 4.48%
Cn1c(=O)c2c(SCC(=O)N3CCOCC3)nc(C3CC3)nc2n(C)c1=O 5.78%
S=c1nccc(-c2cc(Cl)sc2Cl)[nH]1 3.01%
Cc1ccccc1CSCCNC(=O)c1ccc(Cl)c(S(=O)(=O)N2CCOCC2)c1 -1.19%
CC(C)(C)c1ccc(OC2=CS(=O)(=O)c3ccccc32)cc1 6.47%
CCOc1ccc(C(=O)NCCCN2CCCC2=O)cc1 6.23%
COC(=O)c1cc(NC(=O)C2C3C=CC(C3)C2C(=O)O)cc(C(=O)OC)c1 (configuration not stated) -2.18%
N#CC1=C(N)N(c2ccccc2)C2=C(C(=O)CCC2)C1c1ccccc1 (configuration not stated) 6.03%
O=C(O)CCN=C1CCc2ccccc2N1 6.9%
O=C(NCc1ccccc1Cl)c1csc2c1CCCCC2 5.87%
CC1(C)N=C(c2ccccn2)C(C)(C)N1O -0.08%
O=C(NCc1ccco1)C1(c2ccc(Cl)cc2)CCCC1 1.49%
CNC(=O)c1nnc(Cc2ccc(Cl)cc2)o1 2.02%
O=C(c1ccc2c(c1)OCO2)N1CCOCC1 0.77%
CCN1C(=O)/C(=C\N2CCOCC2)SC1=S 7.15%
CC1(C)COC(c2cccn2Cc2ccccc2Cl)=N1 6.11%
O=C(CN1CCSCC1)N/N=C/c1ccc(F)cc1F 13.2%
COc1ccc(Cl)cc1C(=O)NCc1cn(C)nc1C 7.49%
COc1ccc(CNc2ccc3c(c2)CCC3)cc1OC 4.51%
O=C1/C(=C\Nc2ccccc2)CCN1c1ncccn1 11.1%
N#Cc1cccc(NC(=O)CCC2CCCC2)c1 5.6%
O=C(NC1CCCC1)C(c1ccccn1)N(C(=O)c1csnn1)C1CCCC1 (configuration not stated) -12%
Cc1cc(C(F)F)n2nc(C(=O)Nc3ccc(S(=O)(=O)NC45CC6CC(CC(C6)C4)C5)cc3)nc2n1 3.77%
CCOc1ccc(C(O)Cn2c(=N)n(CCN3CCCCC3)c3ccccc32)cc1 (configuration not stated) -17.3%
Cc1cc(C(F)(F)F)n2ncc(-c3ccccc3)c2n1 4.27%
CCC1(CC)Cc2ccccc2-c2nc3ccccc3c(=O)n21 -9.34%
Cc1ccc(NS(=O)(=O)c2c(C)[nH]c(=O)[nH]c2=O)cc1C 5.29%
CC(C)NC(=O)CSc1nnc(COc2ccccc2Cl)o1 6.2%
CCOC(=O)N1CCC(N(CCOC)C(=O)Nc2ccc(C)c(C)c2)CC1 11%
N#C/C(=C\c1ccccc1)c1n[nH]c(Cn2cncn2)n1 3.67%
CCOC(=O)c1cnc(SCc2nc(N)nc(Nc3ccc(OC)cc3)n2)nc1N 2.04%
O=C(N/N=C/C=C/c1ccccc1)C1CC1(c1ccccc1)c1ccccc1 (configuration not stated) 7.46%
CCOc1ccc(NC(=O)N(CC(C)C)CC(C)C)cc1 3.85%
CCC(C)NC(=O)C1CCCN(C(=O)NC2CCCCC2)C1 (configuration not stated) 5.82%
O=C(CC12CC3CC(CC(C3)C1)C2)Nc1ccc2c(c1)COC2=O 3.57%
COc1ccc(C)cc1N(C)C(=O)c1coc(=O)c2ccccc12 1.74%
C=CCNC(=O)C1CC=CCC1C(=O)O (configuration not stated) 5.98%
CC1CC(C)CN(CC(=O)N2c3ccccc3CCc3ccccc32)C1 (configuration not stated) -2.18%
COC(CNC(=O)Cn1ncc2ccsc2c1=O)OC 8.94%
Cc1cccc(C)c1NC(=O)CSc1nnc(-c2ccccc2)n1Cc1ccc2c(c1)OCO2 7.65%
CC1(C)CC(CC(=O)O)C(=O)O1 (configuration not stated) -10.1%
COc1ccccc1-c1nc(C#N)c(N2CCC(C(N)=O)CC2)o1 -1.38%
COc1ccc(Br)cc1CN1CCN(C(=O)c2cccc(OC)c2OC)CC1 6.66%
O=C(CCN1c2ccccc2Sc2ccccc21)Nc1ccccc1 4.62%
COc1ccc(NC(=O)C(CC(C)C)NS(=O)(=O)c2ccc3c(c2)CCN3C(C)=O)cc1OC (configuration not stated) 5.4%
CCOC(=O)c1ccc2c(c1)nc(C)n2CC 2.03%
CCCNC(=O)c1ccc(Cl)c(Cl)c1 3.09%
CCCCc1nnc(NC(=O)CS(=O)(=O)Cc2ccccc2)s1 2.19%
N#C/C(=C(\O)CCl)c1nnc2n1CCCCC2 1.09%
Cc1ccc(-n2nc3c(c2NC(=O)CCC2CCCCC2)CS(=O)C3)cc1 (configuration not stated) 2.44%

— PubChem BioAssay AID701 (PCMD, 2007)
